# Where a name gives a salt, the structure may show the parent alone.
# System: Danio rerio larvae (5 dpf)
# Assay: 1-h baseline activity (% time moving, periods 1-6) minus DMSO control (percentage points); higher = more locomotor activity than DMSO larvae
# Settings: 10 µM; exposure time: 3 h pre-incubation + 3 h imaging
# Protocol: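 Wild-type 5 dpf zebrafish larvae (n=48 per drug, 96-well plates, 28.5 °C) were exposed to Tocris FDA-approved library compounds at 10 µM (0.1% DMSO) for 3 h before and 3 h during imaging. Images were taken every 6 s during visual (moving coloured lines) and acoustic stimuli, and larvae were tracked with the DeepLabCut-based Z-LaP Tracker. Each behavioural measure is the treated-group mean minus the DMSO vehicle control mean (n=844), in percentage points. This mapping covers compounds with 4-character plate codes.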
row,SMILES,1-h baseline activity
1,CCN(C)C(=O)Oc1cccc([C@H](C)N(C)C)c1 [Rivastigmine tartrate],7.3
2,O=c1[nH]c2ccccc2n1C1CCN(CCCC(c2ccc(F)cc2)c2ccc(F)cc2)CC1 [Pimozide],-18.2
3,COc1cc2c(cc1OC)C1CC(=O)C(CC(C)C)CN1CC2 (stereo unspecified) [Tetrabenazine],-0.785
4,CC(O)(CS(=O)(=O)c1ccc(F)cc1)C(=O)Nc1ccc(C#N)c(C(F)(F)F)c1 (stereo unspecified) [Bicalutamide],3
5,C=C1C[C@@H]2[C@H](CC[C@]3(C)C(=O)CC[C@@H]23)[C@@]2(C)C=CC(=O)C=C12 [Exemestane],-19.5
6,CC(C)C[C@H]1C(=O)N2CCC[C@H]2[C@]2(O)O[C@](NC(=O)[C@@H]3C=C4c5cccc6[nH]c(Br)c(c56)C[C@H]4N(C)C3)(C(C)C)C(=O)N12 [Bromocriptine mesylate],16.1
7,N[C@@H]1C[C@H]1c1ccccc1 [Tranylcypromine hydrochloride],-14.7
8,C=CCN1C[C@H](C(=O)N(CCCN(C)C)C(=O)NCC)C[C@@H]2c3cccc4[nH]cc(c34)C[C@H]21 [Cabergoline],-9.92
9,CC[C@@H](C(N)=O)N1CCCC1=O [Levetiracetam],5.78
10,Cc1cccc([C@H](C)c2c[nH]cn2)c1C [Dexmedetomidine hydrochloride],-27.3
11,CN1C[C@H](C(=O)N[C@]2(C)O[C@@]3(O)[C@@H]4CCCN4C(=O)[C@H](Cc4ccccc4)N3C2=O)C[C@@H]2c3cccc4[nH]cc(c34)C[C@H]21 [Dihydroergotamine mesylate],1.07

# — the supplement of paper PMC9950053
